Data: the supplement of paper PMC9135407
Where a name gives a salt, the structure may show the parent alone.

The compounds below were run on primary human hepatic stellate cells (donor 1) (assay: ACTA2 mRNA fold change vs DMSO (normalised to PSMB2); higher = more ACTA2 expression). Conditions: 48 h.
Method: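 Secondary qRT-PCR screen in primary human HSCs (donor 1), 384-well plates, with compounds dispensed in quadruplicate and incubated for 48 h. Cells-to-CT lysates were used for multiplexed TaqMan qPCR of ACTA2 or COL1A1 with PSMB2 as reference. Fold changes versus DMSO come from a linear model (Ct_gene ~ Ct_PSMB2 + plate + chemical). A hit is defined as COL1A1 and ACTA2 FC <0.5 (FDR <0.05) with PSMB2 between 0.2 and 2.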

| SMILES | ACTA2 mRNA fold change |
| --- | --- |
| Nc1ccc(C(=O)Nc2cccc(-c3nc(N4CCOCC4)c4oc5ncccc5c4n3)c2)cn1 (6.66667 µM) | 1.8 |
| CCCSc1ccc2[nH]c(NC(=O)OC)nc2c1 [Albendazole] (33.3333 µM) | 0.173 |
| CC(C)c1cc(-c2n[nH]c(=O)n2-c2ccc3c(ccn3C)c2)c(O)cc1O [Ganetespib (STA-9090)] (33.3333 µM) | 0.605 |
| CC(C)c1ccc(C(=O)c2cccs2)c(SCCCCCCCCN(C)C)n1 (33.3333 µM) | 0.846 |
| COc1cc2ncn(-c3cc(OCc4ccccc4C(F)(F)F)c(C(N)=O)s3)c2cc1OC (33.3333 µM) | 0.333 |
| CC[C@]1(O)C[C@@H]2CN(CCc3c([nH]c4ccccc34)[C@@](C(=O)OC)(c3cc4c(cc3OC)N(C)[C@H]3[C@@](O)(C(=O)OC)[C@H](OC(C)=O)[C@]5(CC)C=CCN6CC[C@]43[C@@H]65)C2)C1 [Vinblastine sulfate] (33.3333 µM) | 0.02 |
| Cc1ccc(S(=O)(=O)/C=C/C#N)cc1 (33.3333 µM) | 0.24 |
| CN1CCC(Nc2ncc3ncnc(Nc4ccc(F)c(Cl)c4)c3n2)CC1 [BIBX 1382 dihydrochloride] (33.3333 µM) | 0.00877 |
| C[C@]12CC[C@H](O)CC1=CC[C@@H]1[C@@H]2CC[C@]2(C)C(n3cnc4ccccc43)=CC[C@@H]12 [Galeterone] (33.3333 µM) | 0.0205 |
| c1ccc2c(NCCCCCCCNc3c4c(nc5ccccc35)CCCC4)c3c(nc2c1)CCCC3 [bis(7)-Tacrine] (3.33333 µM) | 0.0296 |
